Assay results taken from PubChem BioAssay AID624465 (National Center for Advancing Translational Sciences (NCATS), 2012).
Out of some 360,000 compounds screened, about 300 (0.083%) were called active. Cut-off read from the data, not from the text of the source: active = activation above about 40%; inconclusive = between about 15% and that limit; inactive = weaker than that. Only a selection was taken, and actives are over-represented in it overall.

Target: D(2) dopamine receptor (Homo sapiens) (UniProt P14416)
Sequence (P14416 whole entry, looked up): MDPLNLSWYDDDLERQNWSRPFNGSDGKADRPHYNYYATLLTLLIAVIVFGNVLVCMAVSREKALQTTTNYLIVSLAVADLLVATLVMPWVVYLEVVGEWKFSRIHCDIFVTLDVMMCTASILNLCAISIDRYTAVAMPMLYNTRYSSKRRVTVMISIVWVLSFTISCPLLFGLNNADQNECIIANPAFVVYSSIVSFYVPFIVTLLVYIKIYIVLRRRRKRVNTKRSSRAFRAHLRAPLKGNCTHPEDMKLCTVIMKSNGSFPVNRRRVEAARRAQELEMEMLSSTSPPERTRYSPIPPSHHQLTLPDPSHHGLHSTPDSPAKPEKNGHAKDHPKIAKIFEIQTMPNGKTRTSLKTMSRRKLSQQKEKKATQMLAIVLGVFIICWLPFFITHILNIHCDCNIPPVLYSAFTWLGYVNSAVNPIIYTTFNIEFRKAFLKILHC
Experiment: Beta-Arrestin HTS for Positive Allosteric Modulators of the Human D2 Dopamine Receptor: Agonists
Settings: DiscoveRx PathHunter D2 beta-arrestin, luminescence, 90 min; stronger effect = higher value; 100% = 57 uM dopamine signal
From the text: There is great interest in identifying small molecule ligands for G-protein coupled receptors (GPCRs) as nearly 50% of all FDA-approved drugs target these important receptor proteins. […] Amongst the dopamine receptors (DARs), the D2 is arguably one of the most validated drug targets in neurology and psychiatry. For instance, all receptor-based antiparkinsonian drugs primarily work via stimulating the D2 DAR, whereas all FDA-approved antipsychotic agents are antagonists of this receptor. The D2 DAR is also therapeutically targeted in other disorders such as restless legs syndrome, tardive dyskinesia, Tourette's syndrome, and hyperprolactinemia.
To this end, a miniaturized qHTS screen was developed to be screened against the Molecular Libraries Small Molecule Repository (MLSMR). This assay seeks to identify agonists against the D2 DAR.
NIH Molecular Libraries Probe Production Network [MLPCN]
NIH Chemical Genomics Center [NCGC]
PI Name: David Sibley, National Institutes of Neurological Disorders and Stroke
DiscoveRx D2 cells were thawed from frozen stock and seeded at 2,100 cells/ 3 uL/well media (DiscoveRx Plating Reagent 2) with MultiDrop Combi dispenser (Thermo Scientific, Logan, UT) onto white tissue culture treated 1536-well Aurora plates (Brooks Automation, Chelmsford, MA) and allowed to attach overnight at 37 deg C, 5% CO2. Next, 23 nL/well of compound solutions in DMSO were added with a pintool transfer (Kalypsis, San Diego, CA). As the positive control, 1 uL/well dopamine (EC100, 57 uM final concentration) diluted in buffer (HBSS + 10 mM HEPES + SMB + 0.1% Tween-20) was dispensed to 1 column of each plate. The rest of the plate was dispensed with buffer only, 1 uL/well as well. The cells were stimulated by compounds or dopamine control for 90 minutes at 37 deg C, 5% CO2, after which 1.5 ul/well of DiscoveRx detection reagent was added with BioRAPTR FRD dispenser. The detection reagent was prepared by mixing of Galacton Star Substrate, Emerald II solution and PathHunter buffer (supplied by the assay kit) together at 1:5:19 proportion accordingly just prior to dispensing. The plates were incubated at ambient temperature for 1 hour and then the luminescent signal was read on ViewLux plate reader (PerkinElmer, Waltham, MA).

activation, inactive:
CCC(C)(C)n1nnnc1CN1CCN(c2nc3ccc(C)cc3cc2C#N)CC1 -5.17%, COc1ccc(-c2ccc3nnc(SCC(=O)Nc4ccc(NC(C)=O)cc4)n3n2)cc1 0.231%, CCC1C(C#N)=C(SC)NC2=C1C(=O)CC(C)(C)C2 (stereo unspecified) -0.142%, O=C(CSc1ccsc1[N+](=O)[O-])N1CCCCC1 -4.54%, O=C1N(c2ccccc2)C(=Nc2ccccc2)SC12CC2 -5.55%, CCOc1ccc(NC(=O)CN(C)CC(=O)NC(C)c2ccccc2)cc1OCC (stereo unspecified) -5.49%, CNC[C@@H]1Oc2c(NS(C)(=O)=O)cccc2C(=O)N([C@@H](C)CO)C[C@H]1C -2.2%, C/C=C/C(=O)Nc1nnc(C(C)C)s1 -0.338%, CC(=O)NN=C(C)c1ccc(NC(=O)C2CC2)cc1 -2.2%, CN(C)C(=O)c1nc2ccc(Cl)cn2c1CN1CCN(c2ncccn2)CC1 -28.2%, O=C(NCC1CCCO1)C1CCN(C2CCN(C(=O)C3CCCCC3)CC2)CC1 (stereo unspecified) 0.237%, CN1OC[C@@H]2CN(C(=O)c3cccnc3)[C@H](c3ccc(N4CCCCC4)cc3)C[C@@H]21 -5.55%, Cc1ccc(C(=O)NC2CCCC(C)C2C)cc1S(=O)(=O)N1CCCCC1 (stereo unspecified) -2.55%, CC(=O)N1C[C@@H](CO)[C@@H](N(C)C(=O)c2ccco2)C[C@H]1c1ccccc1 -6.66%, OC[C@@H]1CN(Cc2cccs2)C[C@H](n2cnc3c(Nc4ccccc4)ncnc32)O1 -3.6%, O=C1CCCN1C(=O)COc1ccc([N+](=O)[O-])cc1 -5.83%, CCCCCN(C(=O)NC(=O)Nc1cccc(C)c1C)S(C)(=O)=O -5.29%, O=S(=O)(NCCS(=O)(=O)N1CCN(c2ccccc2)CC1)c1ccc(F)cc1 -3.38%, CC(=O)NC1(c2ccc(F)cc2)CCN(C(=O)c2c(F)cccc2F)CC1 -4.03%, CC1=CC=CN2C1=NC(=O)CC2(C)C(=O)N(CC(=O)NC1CCCC1)c1ccccc1C (stereo unspecified) 4.24%, COc1cc([N+](=O)[O-])cc([N+](=O)[O-])c1NC(=O)N1CCOCC1 5.63%, CC(=O)NC(c1ccccc1)c1nc(-c2cccc(C(C)C)c2)cs1 (stereo unspecified) 1.91%, Cc1ccc(Cl)cc1NC(=O)C1CCN(S(C)(=O)=O)CC1 -3.51%, COc1ccc(N(CC(=O)NC2CCCC2)C(=O)CS(=O)CC(=O)Nc2ccc3c(c2)OCO3)cc1 (stereo unspecified) -1.02%, CN(C)C(=O)CCC(=O)N1CCCCC1C(=O)Nc1ccc(Oc2ccccc2F)cc1 (stereo unspecified) -8.59%, CNC(=O)c1csc(Cc2c(Cl)sc3ccc(Cl)cc23)n1 4.37%
